# Screening results as filed in PubChem.
# Shown are actives, neighbours in structure and some others; about 7.3% of the full set was active somewhere.
# NPC1 promoter act – activates the NPC1 promoter; AID 485313; Huh7 NPC1 promoter luciferase reporter, 24 h; hit rate 2.4% among 320,000; Potency, µM (highest dose often 9.22 µM), without a hit: top-dose activation, hits mostly activators; note: % of control where 0% means no effect; nearly all actives have a fitted effect of over 60% in size
#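 Readout is luciferase luminescence, reflecting NPC1 promoter activation in stably transfected Huh7 cells after 24 h compound exposure at 37 °C in reduced-serum medium with 10% FBS.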
# Rab9 promoter act – Rab9 promoter activation | Huh7 Rab9 promoter-luciferase reporter, luminescence, 24 h | Potency, µM (series often up to 9.22 µM), inactives show at the top dose activation, negative = inhibition, actives largely listed as activators | hit rate 2.8% among 320,000; note: % of control where 0% means no effect; nearly all actives have a fitted effect of over 60% in size
#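 Cells were plated at 1500 per well in reduced-serum medium with 10% FBS and left 2 h. Compound in DMSO was then added for 24 h at 37 °C. Reporter signal was read by luminescence after 10 min with luciferase detection reagent.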
# uPA generation – cell surface uPA generation inhibition. Potency, µM (highest dose often 38.3 µM), for the others: at the highest dose activity change, negative = inhibition, actives largely listed as inhibitors. AID 540303. cell surface uPA generation assay, qHTS. hit rate 0.31% among 330,000; active = well fitted inhibition curve with a large enough effect; inconclusive = small, poorly fitted or top-dose-only effect; inactive = no such curve, though single readings can be large or run the other way; tested in mouse RAW 264.7 cells; note: % is set by controls: 0 for no effect and ±100 for the full control effect; nearly all actives have a fitted effect of over 55% in size
# SMN2 splice enh – SMN2 splice variant enhancement; HEK293 SMN2-luciferase splicing reporter, luminescence, 30-36 h; hit rate 2.8% among 210,000; Potency, µM (top dose mostly 46.1 µM), inactives show top-dose activity change, positive = activation, most hits filed as activators; AID 1458; note: % of control where 0% means no effect; nearly all actives have a fitted effect of over 55% in size
#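 HEK293 cells carry an SMN2 […]–luciferase reporter in which exon 7 inclusion puts luciferase in frame. Cells were plated 10-12 h before compound addition, then incubated 30-36 h at 37C. ONE-Glo luminescence was read; sodium butyrate at 4.5 mM final served as control.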
# ELG1 genotoxic – inducers of genotoxicity in HEK293T ELG1-luciferase cells; HEK293T ELG1-luciferase reporter, luminescence, 16 h; Potency, µM (doses to about 46 µM), without a hit: at the top dose activity change, positive = activation, most hits filed as activators; hit rate 1.3% among 330,000; AID 504466; note: % of control where 0% means no effect; nearly all actives have a fitted effect of over 60% in size
#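 Reporter readout depends on ELG1 protein level, which increases with genetic stress. After 16 hr compound exposure at 37 °C, luciferase activity was quantified using ONE-Glo.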
# FLuc modulator – inhibits or activates purified firefly luciferase, miR-21 counter-screen | P08659 | purified FLuc, Km substrates, luminescence inhibition | Potency, µM (titrated, usually from 57.5 µM), for the others: at the top dose activity change, negative = inhibition, most hits filed as inhibitors | hit rate 6.9% among 360,000;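 note: plate controls were vehicle for no effect and reference inhibitor for full effect; nearly all actives have a fitted effect of over 55% in size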
# Target sequence (P08659 whole entry, looked up): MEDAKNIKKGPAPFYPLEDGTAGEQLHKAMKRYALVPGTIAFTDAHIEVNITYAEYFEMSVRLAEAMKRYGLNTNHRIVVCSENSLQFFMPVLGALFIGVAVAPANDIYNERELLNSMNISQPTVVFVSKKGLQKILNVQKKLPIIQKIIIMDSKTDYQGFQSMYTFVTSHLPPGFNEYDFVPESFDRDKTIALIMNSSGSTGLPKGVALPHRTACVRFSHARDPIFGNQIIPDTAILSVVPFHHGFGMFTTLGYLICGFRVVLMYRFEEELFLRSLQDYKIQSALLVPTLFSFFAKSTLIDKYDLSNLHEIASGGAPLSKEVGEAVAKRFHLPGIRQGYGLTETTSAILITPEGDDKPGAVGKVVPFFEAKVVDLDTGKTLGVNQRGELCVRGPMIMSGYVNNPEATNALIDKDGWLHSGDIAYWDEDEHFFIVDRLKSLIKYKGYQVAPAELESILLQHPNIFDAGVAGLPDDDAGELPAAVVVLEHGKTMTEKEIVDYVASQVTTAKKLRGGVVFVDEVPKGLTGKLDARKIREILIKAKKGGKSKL
#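 Purified P. pyralis luciferase, 10 nM final, with Km-level 10 uM D-luciferin and 10 uM ATP in 50 mM Tris acetate pH 7.5, 10 mM Mg acetate, 0.01% Tween-20, 0.05% BSA; 6-point qHTS titration about 60 µM downward; luminescence read.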
# An asterisk follows results filed as active; ? = inconclusive; . = no result given; [ ] = dose if it differs, or a comment. Unless noted, calls come from the whole dose curve; as a rule, active = well fitted curve in the direction sought with a large enough effect; inconclusive = small, poorly fitted or top-dose-only effect, or another doubt; inactive = no such curve, though single readings can be large; an effect the other way counts as inactive or inconclusive. Potency is the fitted concentration of half-maximal effect.
SMILES,NPC1 promoter act,Rab9 promoter act,uPA generation,SMN2 splice enh,ELG1 genotoxic,FLuc modulator
COC(=O)C1CCN(C(=O)/C=C/c2ccccc2)CC1,1.41µM*,1µM*,-4.5%,14.1µM*,13.5%,?
COc1ccccc1Nc1nc(N)nc(CN2CCCCC2)n1,-3.3%,-8.1%,2.4%,-17.6%,-16.3%,-2.8%
NC(=O)c1ccccc1OCc1nc2ccccc2s1,?,?,-1.1%,.,?,3.01µM*
CSCc1ccc(C(=O)Nc2ccc(C(N)=O)cc2)cc1,2µM*,2.82µM*,?,11.2µM*,14.6µM*,5.36µM*
Cc1cccc(CNc2cc(-c3cccc(C#N)c3)ncn2)c1,.,.,.,-25.3%,.,.
Nc1ccccc1C(=O)Nc1cccc2ccccc12,3.16µM*,2.82µM*,1.5%,.,?,19µM*
O=C(Nc1cccc(-c2nc3ncccc3o2)c1)c1ccc2c(c1)OCO2,.,.,1.0%,.,.,.
COc1ccc(CN(C(C)=O)c2ccccc2C(=O)O)cc1,-1.1%,-3.1%,-0.1%,.,1.2%,-0.4%
COc1ccc(-c2cc3ncc(C(C)=O)c(C)n3n2)cc1,2.24µM*,1.26µM*,-10.7%,11.2µM*,?,?
CN/N=C(\Cc1nc2ccccc2[nH]1)c1ccc([N+](=O)[O-])cc1,?,?,-6.0%,?,12.9%,16.9µM*
O=C1CCN(CCc2ccccc2)CCN1[C@H](CSc1ccc(Br)cc1)c1ccccc1,14.1%,-0.7%,5.2%,.,-2.9%,?
O=C(O)C1CCC(c2ccc(-c3ccccc3)cc2)CC1 (centres undefined),2.82µM*,?,2.9%,.,?,6.75µM*
CCCc1nn(C)c(C(=O)Nc2cccc(CC)c2)c1Cl,?,?,-3.5%,?,4.6%,16.9µM*
Cc1cc2c(cc1NS(=O)(=O)c1ccc(NC(=O)CC(C)C)cc1)n(C)c(=O)c(=O)n2C,.,.,.,.,.,-19.9%
COc1cc(/C=N/NC(=S)N/N=C/c2cc(OC)c(OC)c(OC)c2)cc(OC)c1OC,25.1%,20.0%,-10.0%,4.47µM*,?,0.213µM*
COc1cc(N/N=C/c2ccc(N(C)C)cc2)ncn1,1.26µM*,?,3.55µM*,2.24µM*,1.16µM*,0.849µM*
CCN(CC)C(=O)c1sc(NC(=O)c2cccc([N+](=O)[O-])c2)c(C#N)c1C,1.3%,1.8%,2.7%,-94.7%,-8.9%,23.9µM*
CN(C)S(=O)(=O)c1cccc(NC(=O)c2cncc(Br)c2)c1,6.0%,5.4%,2.8%,-5.4%,-2.9%,-16.5%
O=C(Nc1nc(-c2cccc(Br)c2)cs1)Oc1ccccc1,20.9%,20.2%,-12.0%,-10.5%,10.5%,-1.8%
CCN(c1ccc(C)cc1)S(=O)(=O)c1nnc(NC(=O)C2CCCCC2)s1,.,.,.,.,.,10.7µM*
O=C(N=C1N=C2C=CC=CN2Cc2ccccc21)c1ccc(S(=O)(=O)N2CCCC2)cc1,28.0%,15.1%,0.8%,.,19.2%,?
CCn1nc(C(=O)OCC(=O)c2ccc3c(c2)OCCO3)c2ccccc2c1=O,-0.2%,-6.4%,0.5%,-7.5%,-0.9%,2.39µM*
COc1cc(CNC(=O)c2cccc(COc3ccc(Cl)cc3)c2)cc(OC)c1,0.708µM*,0.224µM*,-6.6%,2.51µM*,?,10.7µM*
COc1ccc(-c2nc3cc(NC(=O)c4cc5ccccc5o4)ccc3o2)cc1,.,.,.,-2.3%,.,-3.7%
Cc1ccc(N2CCN(C(=O)c3ccccc3)CC2)c(C)c1,-3.1%,-3.0%,-4.7%,-6.9%,0.0%,2.8%
SMILES,NPC1 promoter act,Rab9 promoter act,uPA generation,SMN2 splice enh,ELG1 genotoxic,FLuc modulator
O=c1oc2cc(O)ccc2c2ccccc12,0.5%,-2.2%,0.2%,-11.7%,16.2%,-4.8%
N#CCCn1cnc2c1NC=NC2Cl (centres undefined),.,.,.,-1.4%,.,.
Cc1ccc(Nc2c(-c3ccccn3)nc3ccc(C)cn23)cc1,-10.7%,-13.5%,6.31µM*,-86.8%,2.9%,-13.6%
Cc1csc(NC(=O)Cc2ccccc2Cl)n1,?,5.01µM*,2.6%,.,?,16.9µM*
CS(=O)(=O)c1ccc2nc(NC(=O)c3cccc([N+](=O)[O-])c3)sc2c1,1.58µM*,1.26µM*,?,.,?,1.69µM*
CN(C)CCNC(=O)C(=O)Nc1ccc2c(c1)N(S(=O)(=O)c1cccs1)CCC2,-8.9%,-4.8%,4.47µM*,.,3.4%,-5.2%
COC(=O)c1cccc(NC(=O)c2nn(C(C)C)c(=O)c3ccccc23)c1,18.3%,-1.4%,.,-11.6%,8.7%,-0.6%
Cc1ccc(-n2ncc3c(N4CCN(C)CC4)ncnc32)cc1Cl,.,.,.,.,.,5.36µM*
CCc1ccccc1-n1cnc2cc(C(=O)NC3CCCCCC3)ccc21,.,.,.,.,.,-17.5%
COC(=O)N1CCC[C@@]2(CCN(C(=O)Nc3ccc(OC)cc3)C2)C1,.,.,.,1.5%,.,.
CCOC(=O)c1ccc(S(=O)(=O)Nc2cc(S(=O)(=O)N3CCOCC3)ccc2O)cc1,.,.,-6.0%,.,0.4%,.
CCOc1ccc(CCNC(=O)Cn2nc(CC)n3c(cc4c(OC)cccc43)c2=O)cc1OCC,.,.,.,16.1%,.,0.5%
CCc1ccc(NC(=O)Cn2cc(S(=O)(=O)c3ccc(F)cc3)c(=O)c3cc(OC)ccc32)cc1,.,.,.,0.4%,.,1.5%
Cc1ccc(NC(=O)c2ccc(N3C(=O)C4CC=C(Cl)CC4C3=O)cc2)cc1 (centres undefined),-1.4%,-1.4%,-10.9%,6.8%,4.2%,-16.2%
O=C1N=C(N2CCN(c3cccc4ccccc34)CC2)S/C1=C/c1cccs1,11.0%,0.8%,0.9%,-15.0%,-7.9%,0.3%
CCOC(=O)Cc1csc(NC(=O)c2ccc(NC(C)=O)cc2)n1,-4.1%,1.0%,0.9%,16.3%,2.5%,?
Cc1ccc(C(=O)NC2(C(F)(F)F)N=C(c3ccccc3)N(C3CCCCC3)C2=O)cc1 (centres undefined),.,.,.,0.6%,.,-7.7%
Brc1cccc(OCCSc2ncccn2)c1,0.2%,?,6.6%,25.8%,11.5%,?
COc1cccc(NC(=O)c2ccccc2Oc2ccccc2)c1,-0.4%,7.0%,-6.5%,.,-5.2%,-1.1%
COc1ccc(-c2coc3c2c(C)cc2oc(=O)c(CC(=O)O)c(C)c23)cc1,.,.,.,15.6%,.,7.57µM*
CN(C)/C=N/c1sc2c(c1C#N)CCC2,8.7%,1.5%,1.7%,-28.9%,5.2%,-8.9%
COc1ccc2c(=O)cc(C(=O)O)oc2c1,-5.1%,0.9%,-3.7%,9.5%,0.4%,0.0%
COc1cccc(CNC(=O)CCn2c(=O)c3cccn3c3cccnc32)c1OC,.,.,.,.,.,6.2%
Cn1c(C(=O)NCc2cccs2)cc2oc3ccccc3c21,1.4%,?,0.4%,4.47µM*,-2.3%,13.5µM*
Cc1c(C(=O)Nc2ccc(OCc3ccccc3)cc2)cccc1[N+](=O)[O-],-5.3%,5.0%,11.2%,0.8%,4.9%,-1.1%
